Results from PubChem BioAssay (NCI).
Compounds without any hit were thinned out: in the full panel of roughly 83,000, 20% have a hit.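 Cells were grown in 96-well plates and exposed to the test compound at a single concentration for 48 hours; results are reported as percent growth, with values below 10 considered active.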 Activity calls are given as the source filed them.

Columns and labels:
Assay in all cases: NCI-60 one-dose screen, 48 h (100 = growth as untreated, 0 = no growth, -100 = all killed)
Conditions in all cases: 10 µM unless noted
NCI-H23 lung = tested on: NCI-H23 lung
NCI-H226 lung = tested on: NCI-H226 lung
NCI-H322M lung = tested on: NCI-H322M lung
HOP-62 NSCLC = tested on: HOP-62 NSCLC
NCI-H460 lung = tested on: NCI-H460 lung
HOP-92 NSCLC = tested on: HOP-92 NSCLC
NCI-H522 lung = tested on: NCI-H522 lung
A549/ATCC NSCLC = tested on: A549/ATCC NSCLC
786-0 renal = tested on: 786-0 renal
COLO 205 colon = tested on: COLO 205 colon
DU-145 prostate = tested on: DU-145 prostate
K-562 leukemia = tested on: K-562 leukemia
MALME-3M melanoma = tested on: MALME-3M melanoma
MDA-MB-231 breast = tested on: MDA-MB-231 breast
RXF 393 renal = tested on: RXF 393 renal
SF-268 CNS = tested on: SF-268 CNS
SF-539 CNS = tested on: SF-539 CNS
UACC-257 melanoma = tested on: UACC-257 melanoma
M14 melanoma = tested on: M14 melanoma
SF-295 CNS = tested on: SF-295 CNS

SMILES	growth (NCI-H23 lung)	growth (NCI-H226 lung)	growth (NCI-H322M lung)	growth (HOP-62 NSCLC)	growth (NCI-H460 lung)	growth (HOP-92 NSCLC)	growth (NCI-H522 lung)	growth (A549/ATCC NSCLC)	growth (786-0 renal)	growth (COLO 205 colon)	growth (DU-145 prostate)	growth (K-562 leukemia)	growth (MALME-3M melanoma)	growth (MDA-MB-231 breast)	growth (RXF 393 renal)	growth (SF-268 CNS)	growth (SF-539 CNS)	growth (UACC-257 melanoma)	growth (M14 melanoma)	growth (SF-295 CNS)
CCN(CC)Cc1cc(Nc2nc(NC3CCC(N(C)C)CC3)c3ccccc3n2)ccc1OC (stereo not drawn)	87.8% (inactive)	75.5% (inactive)	76.5% (inactive)	79.4% (inactive)	89.7% (inactive)	25.3% (inactive)	44% (inactive)	67.8% (inactive)	97.8% (inactive)	12% (inactive)	98.8% (inactive)	7.54% (active)	69.1% (inactive)	39.8% (inactive)	74.9% (inactive)	69.8% (inactive)	73.9% (inactive)	-32.6% (active)		
CCCCN(CCCC)CCC(O)c1cc2ccc(C(F)(F)F)cc2c2cc(C(F)(F)F)ccc12 (stereo not drawn)	43.1% (inactive)	83.1% (inactive)	61.3% (inactive)	79.1% (inactive)	5.31% (active)	-4.55% (active)	3.17% (active)	64.8% (inactive)	42.4% (inactive)	33.3% (inactive)	55.3% (inactive)	5.28% (active)	47.8% (inactive)	33.2% (inactive)	7.74% (active)	63.3% (inactive)	48.7% (inactive)	41.6% (inactive)	18.8% (inactive)	
COC(=O)C(CCC(=O)CCl)N1C(=O)c2ccccc2C1=O (stereo not drawn)	79.1% (inactive)	70.1% (inactive)	91.7% (inactive)	79.9% (inactive)	90.1% (inactive)	49.7% (inactive)	-15.1% (active)	104% (inactive)	60.3% (inactive)	87.8% (inactive)	87.6% (inactive)	28.6% (inactive)	42.2% (inactive)	84.6% (inactive)	25.8% (inactive)	56.5% (inactive)	64.9% (inactive)	69.7% (inactive)	39.9% (inactive)	
CNCCCNc1ccnc2cc(Cl)ccc12	-50.4% (active)	-17.6% (active)	-40.7% (active)	-27.1% (active)	-28.2% (active)	-17.9% (active)	-62.3% (active)	1.29% (active)	3.83% (active)	-88.9% (active)	-5.31% (active)	2.22% (active)	-90.3% (active)	-33.8% (active)	-63.3% (active)	-29.5% (active)	-66.7% (active)	-87.5% (active)		
COC1CC(N)C2OC(c3ccccc3)OCC2O1 (stereo not drawn)	103% (inactive)	104% (inactive)	107% (inactive)	114% (inactive)	103% (inactive)	136% (inactive)	98.7% (inactive)	97.9% (inactive)	103% (inactive)	113% (inactive)	115% (inactive)	93.9% (inactive)	106% (inactive)	98.3% (inactive)	115% (inactive)	108% (inactive)	101% (inactive)	95.4% (inactive)	107% (inactive)	
CCCCCCCCCCCCCC[N+](C)(C)CCCCCCCCCCCCCC	70.3% (inactive)	72.9% (inactive)	98.7% (inactive)	86.2% (inactive)	74.3% (inactive)	8.4% (active)	47.3% (inactive)	55.3% (inactive)	63.4% (inactive)	66% (inactive)	97.9% (inactive)	30.5% (inactive)	50.1% (inactive)	78.9% (inactive)	2.29% (active)	70.8% (inactive)	77.2% (inactive)	82.5% (inactive)	75.4% (inactive)	
CNC(=O)c1cc(Oc2ccc(NC(=O)c3[nH]c(SC)nc3-c3ccc(F)cc3)cc2)ccn1	75.4% (inactive)	81.7% (inactive)	85.4% (inactive)	95% (inactive)	72.6% (inactive)	70.6% (inactive)	68% (inactive)	72.2% (inactive)	78.1% (inactive)	7.33% (active)	59.6% (inactive)	7.07% (active)	-7.31% (active)	62.9% (inactive)	70.9% (inactive)	72.5% (inactive)	65.5% (inactive)	33.1% (inactive)	12.7% (inactive)	46.3% (inactive)
CSC(=S)N/N=C(\C)c1ccccn1	33.6% (inactive)	5.78% (active)	8.08% (active)	21.6% (inactive)	-18.1% (active)	31.3% (inactive)	-3.86% (active)	10.3% (inactive)	16.9% (inactive)	24% (inactive)	16.1% (inactive)	8.85% (active)	-3.24% (active)	33.9% (inactive)	0.311% (active)	17.3% (inactive)	1.81% (active)	7.4% (active)	1.91% (active)	
Cc1ccc(CSCc2ccc(C(=O)NC3CC3)o2)cc1	82% (inactive)	105% (inactive)	80.8% (inactive)	109% (inactive)	52.2% (inactive)	75.2% (inactive)	43.5% (inactive)	45.3% (inactive)	91.6% (inactive)	63.7% (inactive)	80.5% (inactive)	40% (inactive)	96.4% (inactive)	35.3% (inactive)	92.7% (inactive)	83.2% (inactive)	79.8% (inactive)	93.5% (inactive)		
CCC1CCc2nc3sc(C(=O)Nc4cccc(F)c4)c(N)c3cc2C1 (stereo not drawn)	91.7% (inactive)	85.2% (inactive)	87.8% (inactive)	74.1% (inactive)	74.5% (inactive)	61.4% (inactive)	70.1% (inactive)	66.3% (inactive)	83.1% (inactive)	67.8% (inactive)	60% (inactive)	28.6% (inactive)	34.8% (inactive)	78.3% (inactive)	65.8% (inactive)	68.2% (inactive)	58.8% (inactive)	49.5% (inactive)	47.5% (inactive)	
O=C1CC2(O)CSc3nc(=O)cc(n32)N1 (stereo not drawn)	107% (inactive)	98.6% (inactive)	93.2% (inactive)	112% (inactive)	104% (inactive)	105% (inactive)	102% (inactive)	96.5% (inactive)	99.6% (inactive)	103% (inactive)	115% (inactive)	111% (inactive)	99.8% (inactive)	100% (inactive)	110% (inactive)	112% (inactive)	104% (inactive)	99.2% (inactive)	101% (inactive)	88.8% (inactive)
Oc1[nH]c2ccccc2c1/C=c1/ccc2c(c1)N=C(c1ccc(C(F)(F)F)cc1)N=2	67% (inactive)	89.6% (inactive)	76.8% (inactive)	71.6% (inactive)	41.1% (inactive)	57.4% (inactive)	40.7% (inactive)	50% (inactive)	6.1% (active)	78.8% (inactive)	63.1% (inactive)	14.6% (inactive)	74.2% (inactive)	46.6% (inactive)	-37.2% (active)	68.7% (inactive)	67.4% (inactive)	67.4% (inactive)	44.6% (inactive)	
COc1ccc(-c2nn(-c3cccc(Cl)c3)cc2/C=C2\C(=N)N(c3ccccc3)N=C2N)cc1	51.2% (inactive)	40.8% (inactive)	44.9% (inactive)	65.8% (inactive)	6.92% (active)	96.2% (inactive)	51.5% (inactive)	36.6% (inactive)	29.1% (inactive)	-22.8% (active)	37.6% (inactive)	1.77% (active)	28.8% (inactive)	59% (inactive)	85% (inactive)	47.8% (inactive)	-12.8% (active)	58.4% (inactive)	5.51% (active)	
COc1ccc(/C=c2\c(=O)n(-c3ccccc3)c3nn4c(n23)=NNC42CCCCC2)cc1	92.7% (inactive)	75.8% (inactive)	96.3% (inactive)	87.7% (inactive)	101% (inactive)	94.1% (inactive)	90.3% (inactive)	104% (inactive)	106% (inactive)	105% (inactive)	106% (inactive)	109% (inactive)	97.8% (inactive)	87.3% (inactive)	110% (inactive)	92% (inactive)	102% (inactive)	111% (inactive)	102% (inactive)	
CCCc1n(Cc2ccc3ccccc3c2)c2ccccc2[n+]1Cc1ccc2ccccc2c1	-12.9% (active)	-4.44% (active)	4.72% (active)	-55.4% (active)	-76.1% (active)	-48.1% (active)	-60.2% (active)	-19.4% (active)	-85.2% (active)	-77% (active)	2.32% (active)	-70.8% (active)	-63% (active)	-71.7% (active)	-79.3% (active)	-49.7% (active)	-34.5% (active)	-49.9% (active)	-72% (active)	-59.8% (active)
COc1ccc(/C=C/C(=O)c2ccc(NC(=O)CSc3nnc(-c4ccc(OC)cc4)n3-c3ccccc3)cc2)cc1	99.2% (inactive)	99.2% (inactive)	103% (inactive)	101% (inactive)	107% (inactive)	106% (inactive)	91.4% (inactive)	80.2% (inactive)	102% (inactive)	107% (inactive)	104% (inactive)	78.1% (inactive)	96.8% (inactive)	90.9% (inactive)	108% (inactive)	101% (inactive)	100% (inactive)	91.9% (inactive)		
